From PubChem BioAssay (NCATS)
Several values for one entry are separate records, joined by “and”; a condition that tells them apart may be missing. Equal values may be shown once. Records with an inconclusive call do not appear. Activity calls are given as the source filed them. Unless noted, calls follow the shape of the full dose curve.

Columns and labels:
[1] = qHTS assay for small molecule agonists of retinoid X receptor alpha signaling (AID 588544); conditions: HEK293T RXRa-UAS-bla, beta-lactamase reporter, 18 h; 530 nm emission;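 as to activation: 0% = DMSO basal wells and 100% = reference agonist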
[2] = target: Retinoic acid receptor RXR-alpha (Homo sapiens) (UniProt P19793); test: as above; conditions: HEK293T RXRa-UAS-bla, beta-lactamase reporter, 18 h; series mostly up to 76.7 µM
[3] = target: Thyroid hormone receptor beta (Homo sapiens) (UniProt P10828); test: qHTS assay for small molecule agonists of thyroid hormone receptor beta signaling (AID 588545); conditions: TR-UAS-bla GripTite HEK 293, beta-lactamase ratio, agonist mode, 18 h, percent of T3 response, DMSO as zero; series mostly up to 76.7 µM;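 also: 0% = DMSO only and 100% = 10 nM T3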
How it was run: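 TR-UAS-bla-GripTite HEK 293 cells in medium with 2% charcoal/dextran FBS, 0.1 mM NEAA and 1 mM sodium pyruvate were treated with titrated compounds for 18 hrs at 37 C. Beta-lactamase reporter was read with CCF4 dye (ex 405, em 460/530 nm); EC50 from Hill fits.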

[4] = qHTS assay for small molecule antagonists of retinoid X receptor alpha signaling (AID 588546; active = well fitted inhibition curve with a large enough effect in the signal ratio, with a control signal flat, not every such curve was filed as active; the % refers to the signal ratio;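 also: cells stimulated with 9-cis-retinoic acid as agonist; % is scaled to controls: 0 for no effect and ±100 for the full control effect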); conditions: HEK293T RXRa-UAS-bla, beta-lactamase ratio, antagonist mode; measured here: W530 green channel, cytotoxicity proxy
How it was run: (§1)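 Beta-lactamase reporter inhibition, read as CCF4 fluorescence ratio (ex 405, em 460/530 nm) after 2 h at RT. HEK293T UAS-bla cells, 2500/well, were stimulated with 9-cis-RA at 500 or 100 nM final alongside test compound for 18 h at 37 C.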

[5] = target: Thyroid hormone receptor beta (Homo sapiens) (UniProt P10828); test: qHTS assay for small molecule antagonists of thyroid hormone receptor beta signaling (AID 588547; active = well fitted inhibition curve with a large enough effect in the signal ratio, with a control signal flat, not every such curve was filed as active; the % refers to the signal ratio;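 also: cells stimulated with 0.4 nM T3 agonist during compound exposure; % is scaled to controls: 0 for no effect and ±100 for the full control effect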); conditions: TR-UAS-bla HEK293, beta-lactamase ratio, antagonist mode, 18 h
How it was run: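 TR-UAS-bla GripTite HEK293 cells in 2% charcoal/dextran FBS medium were preincubated 4 h at 37 C, given compound (0.59 nM to 92 uM) plus 0.4 nM T3 (final) for 18 h, then CCF4 for 2 h at RT; Hill fit gave IC50.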

[6] = target: Voltage-gated inwardly rectifying potassium channel KCNH2 (Homo sapiens) (UniProt Q12809); test: qHTS Assay for Small Molecule Inhibitors of the Human hERG Channel Activity (AID 588834; active = well fitted inhibition curve with a large enough effect;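 also: top concentration of the series differs between compounds; % is scaled to controls: 0 for no effect and ±100 for the full control effect; lower thallium flux fluorescence means stronger hERG block; nearly all actives have a fitted effect of over 50% in size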); conditions: U2OS BacMam hERG, FluxOR thallium flux fluorescence; series mostly up to 92.2 µM
How it was run: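 Kinetic FDSS fluorescence; U2OS + hERG BacMam (~100 virus particles/cell); FluxOR Tl+ flux; ~10 min cpd; AC50 (Hill).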

[7] = qHTS assay for small molecule agonists of the antioxidant response element (ARE) signaling pathway (AID 651741; active = well fitted activation curve with a large enough effect in the signal ratio; the % refers to the signal ratio; also: % of control where 0% means no effect); conditions: HepG2 ARE-bla reporter, beta-lactamase FRET ratio, 16 h; series mostly up to 96 µM
How it was run: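 Compounds in DMSO are pinned onto HepG2 ARE-bla cells (2,000/well) that were preincubated 5 h; plates stay 16 h at 37 C, then beta-lactamase activity is detected with LiveBLAzer B/G substrate by fluorescence.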

[8] = qHTS assay for small molecule activators of the nuclear factor-kappa B (NF-kB) signaling pathway (AID 651749; active = well fitted activation curve with a large enough effect in the signal ratio; the % refers to the signal ratio; also: % of control where 0% means no effect); conditions: NF-kB-bla ME-180 cells, beta-lactamase FRET ratio, 16 h; stronger effect = higher value
How it was run: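 Screening used 2,000 ME-180 reporter cells per well exposed to pinned compound (23 nL) or DMSO; after 16 hr at 37C, beta-lactamase expression under NF-kB control was assessed through FRET.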

[9] = target: Retinoic acid receptor RXR-alpha (Homo sapiens) (UniProt P19793); test: qHTS assay for small molecule antagonists of retinoid X receptor alpha signaling (AID 588546); conditions: HEK293T RXRa-UAS-bla, beta-lactamase ratio, antagonist mode;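 also: cells stimulated with 9-cis-retinoic acid as agonist; % is scaled to controls: 0 for no effect and ±100 for the full control effect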
How it was run: as §1

[10] = qHTS assay for small molecule activators of the p53 signaling pathway (AID 651743; active = well fitted activation curve with a large enough effect in the signal ratio, not every such curve was filed as active; the % refers to the signal ratio; also: % of control where 0% means no effect); conditions: HCT-116 p53RE-bla, beta-lactamase FRET ratio, 16 h; stronger effect = higher value
How it was run: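 Cell-based beta-lactamase reporter (p53 response elements, HCT-116 background). After a 5-hour preincubation, cells received compound for 16 hours at 37 C; substrate development ran 2 hours at room temperature.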

Chain of Retinoic acid receptor RXR-alpha (Homo sapiens) (P19793 whole entry, looked up): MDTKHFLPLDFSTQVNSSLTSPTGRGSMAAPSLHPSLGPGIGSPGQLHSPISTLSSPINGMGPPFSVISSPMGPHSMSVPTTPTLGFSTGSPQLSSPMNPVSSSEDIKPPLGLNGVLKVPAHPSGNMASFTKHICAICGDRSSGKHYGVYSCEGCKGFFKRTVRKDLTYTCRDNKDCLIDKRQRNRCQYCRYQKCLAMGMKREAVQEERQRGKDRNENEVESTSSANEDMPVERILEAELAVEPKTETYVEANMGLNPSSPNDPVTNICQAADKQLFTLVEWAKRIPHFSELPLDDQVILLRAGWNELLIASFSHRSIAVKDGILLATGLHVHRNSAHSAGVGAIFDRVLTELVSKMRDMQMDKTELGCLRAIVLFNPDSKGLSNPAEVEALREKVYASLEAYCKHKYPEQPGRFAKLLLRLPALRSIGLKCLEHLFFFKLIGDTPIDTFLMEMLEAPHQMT
Chain of Voltage-gated inwardly rectifying potassium channel KCNH2 (Homo sapiens) (Q12809 whole entry, looked up): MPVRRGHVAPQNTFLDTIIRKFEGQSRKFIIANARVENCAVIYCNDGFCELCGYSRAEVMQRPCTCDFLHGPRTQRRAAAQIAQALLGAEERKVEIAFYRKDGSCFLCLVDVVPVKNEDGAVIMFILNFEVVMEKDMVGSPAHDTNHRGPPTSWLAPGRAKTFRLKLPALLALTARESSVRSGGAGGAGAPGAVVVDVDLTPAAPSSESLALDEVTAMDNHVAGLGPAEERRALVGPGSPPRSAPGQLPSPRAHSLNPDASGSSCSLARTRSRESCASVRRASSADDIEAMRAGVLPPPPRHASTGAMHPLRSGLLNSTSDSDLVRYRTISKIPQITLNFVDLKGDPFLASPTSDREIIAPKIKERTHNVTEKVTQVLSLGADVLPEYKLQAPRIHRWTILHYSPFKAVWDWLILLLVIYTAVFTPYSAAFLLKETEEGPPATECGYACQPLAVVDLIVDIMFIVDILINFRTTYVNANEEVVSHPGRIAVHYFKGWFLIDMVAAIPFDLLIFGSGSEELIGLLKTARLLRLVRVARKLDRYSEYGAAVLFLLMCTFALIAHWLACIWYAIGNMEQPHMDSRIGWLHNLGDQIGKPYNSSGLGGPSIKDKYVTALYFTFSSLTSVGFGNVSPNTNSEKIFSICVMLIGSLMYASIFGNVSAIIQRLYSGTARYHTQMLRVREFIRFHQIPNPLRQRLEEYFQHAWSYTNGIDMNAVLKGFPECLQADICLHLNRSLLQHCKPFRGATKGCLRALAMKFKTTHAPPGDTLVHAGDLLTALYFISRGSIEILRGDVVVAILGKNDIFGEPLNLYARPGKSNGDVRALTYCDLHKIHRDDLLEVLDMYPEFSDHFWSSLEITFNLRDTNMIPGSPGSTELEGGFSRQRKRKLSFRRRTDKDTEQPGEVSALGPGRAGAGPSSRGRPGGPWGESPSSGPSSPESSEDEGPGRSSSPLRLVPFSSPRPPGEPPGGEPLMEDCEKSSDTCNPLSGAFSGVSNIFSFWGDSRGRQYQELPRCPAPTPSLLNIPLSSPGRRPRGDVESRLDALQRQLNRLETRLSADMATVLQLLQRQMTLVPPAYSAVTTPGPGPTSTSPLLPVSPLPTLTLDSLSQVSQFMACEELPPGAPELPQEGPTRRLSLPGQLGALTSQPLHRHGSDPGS
Chain of Thyroid hormone receptor beta (Homo sapiens) (P10828 whole entry, looked up): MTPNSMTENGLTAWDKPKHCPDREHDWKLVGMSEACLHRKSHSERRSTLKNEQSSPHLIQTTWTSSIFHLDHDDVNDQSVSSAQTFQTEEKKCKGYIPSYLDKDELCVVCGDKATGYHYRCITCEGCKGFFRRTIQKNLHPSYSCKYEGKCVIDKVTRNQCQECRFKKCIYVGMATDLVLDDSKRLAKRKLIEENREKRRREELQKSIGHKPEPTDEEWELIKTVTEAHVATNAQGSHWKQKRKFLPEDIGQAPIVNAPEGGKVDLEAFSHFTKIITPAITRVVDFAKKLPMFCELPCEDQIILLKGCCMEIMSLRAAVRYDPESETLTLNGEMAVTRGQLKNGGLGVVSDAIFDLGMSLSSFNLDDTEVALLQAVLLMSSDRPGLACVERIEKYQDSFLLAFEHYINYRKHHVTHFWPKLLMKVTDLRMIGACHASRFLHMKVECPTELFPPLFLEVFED

Compound | max response [1] | outcome [2] | outcome [3] | max response [4] | activity change % (negative = inhibition) [5] | Potency [6] | Potency [7] | activation [8] | max response [9] | activation [10]
Nc1cccc(C(F)(F)F)c1 | 3.76% and -4.65% | inactive | inactive | -1.51% and -8.69% | 5.58% (inactive) | inactive | inactive | – | – | –
CCCC(C)CO (stereo not given) | -14.8% | inactive | inactive | 5% | 6.59% (inactive) | inactive | – | -0.126% (inactive) | – | –
OC1CCCC1 | -0.127% | inactive | inactive | -8.22% | – | inactive | – | 1.54% (inactive) | 5.18% (inactive) | –
NC(=O)/N=N/C(N)=O | -17.5% | inactive | inactive | -9.97% | – | inactive | – | – | – | -0.505% (inactive)
Nc1ccc([N+](=O)[O-])c(N)c1 | -12.6% | inactive | inactive | -1.48% | -0.546% (inactive) | inactive | – | 0.47% (inactive) | – | -5.74% (inactive)
CCCCCCC=O | -2.47% | inactive | inactive | 9.36% | -17.7% (inactive) | inactive | inactive | -0.682% (inactive) | – | 0.659% (inactive)
CC(CCl)OC(C)CCl (stereo not given) | 2.52% | inactive | inactive | -11.8% | – | inactive | – | 0.22% (inactive) | 19.4% (inactive) | -3.45% (inactive)
CC=O | -8.77% | inactive | inactive | -2.19% | – | inactive | inactive | 9.05% (inactive) | – | 0.53% (inactive)
C=CCn1c(=O)n(CC=C)c(=O)n(CC=C)c1=O | -13.5% | inactive | inactive | -12.4% | -0.231% (inactive) | inactive | – | – | – | 0.0041% (inactive)
FC(F)(F)c1ccccc1Cl | -12.9% | inactive | inactive | -4.91% | – | inactive | – | -0.494% (inactive) | -5% (inactive) | 1.57% (inactive)
CN(C)c1cccc(O)c1 | -0.228% | inactive | inactive | -1.21% | – | inactive | – | -0.862% (inactive) | 8.46% (inactive) | –
COC(=O)CCCC(=O)OC | -5.09% | inactive | inactive | -9.56% | -27% (inactive) | inactive | – | -0.14% (inactive) | – | -1.04% (inactive)
C=CCOC(=O)COCCC(C)C | -2.63% | inactive | inactive | -11.5% | – | inactive | – | -0.303% (inactive) | 9.99% (inactive) | –
C=C(C)C(=O)OCC(C)C | -16.8% | inactive | inactive | -5.76% | – | inactive | – | 1.27% (inactive) | -6.82% (inactive) | -1.84% (inactive)
Cc1cscn1 | -3.55% | inactive | inactive | -2.99% | – | inactive | – | -0.548% (inactive) | 3.21% (inactive) | -1.86% (inactive)
CCN(CC)c1cccc(O)c1 | -9.19% | inactive | inactive | 6.69% | 4.53% (inactive) | inactive | – | 0.251% (inactive) | – | -0.279% (inactive)
Cc1ccc(N(C)C)cc1 | 5.65% | inactive | – | -1.89% | 13.9% (inactive) | inactive | inactive | -0.0617% (inactive) | 25.4% (inactive) | -2.63% (inactive)
Cc1cccc2cccnc12 | -2.92% | inactive | inactive | – | -0.45% (inactive) | inactive | – | – | – | -4.27% (inactive)
Cc1ccc(C)cc1 | 4.64% | inactive | – | -6.14% | 2.43% (inactive) | inactive | inactive | – | 34.4% (inactive) | -3.21% (inactive)
CCCCC(CC)CO (stereo not given) | -6.11% | inactive | inactive | -1.2% | – | inactive | – | – | – | -4.64% (inactive)
